Compounds with a hit are over-represented: about 1.1% of the library has one in this group of screens.
SRC3 inh = SRC3 coactivator transcriptional activity inhibitors, primary screen, cell-based, luminescence. Nuclear receptor coactivator 3 (Homo sapiens), Q9Y6Q9. HEK293 GAL4-SRC3 luciferase reporter. inhibition, % at 3.6 µM. 360,000 tested, 0.17% active;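 active means inhibition above a per-campaign cutoff, the mean of all compounds plus 3 SD, cut at about 60% in these data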;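 further: higher means less SRC3-driven luciferase light from the GAL4 reporter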
COUP-TFII inh = NR2F2 transcriptional activity inhibitors, primary screen, cell-based, luciferase reporter, HEK293T, luminescence. 370,000 tested, 0.7% active. inhibition, % at 8.6 µM. COUP transcription factor 2 (Homo sapiens), P24468. AID 686940, 2013. HEK293T NGFI-A luciferase reporter;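 active means inhibition above a per-plate cutoff, mean inhibition of test wells between control levels plus 3 SD, cut at about 38% in these data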;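 further: cells cotransfected with COUP-TFII expression vector driving the NGFI-A reporter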
GalR3 antagonist = GalR3 antagonists in HEK293 cells, primary screen, cell-based, fluorescence readout | 360,000 tested, 0.44% active | inhibition, % at 3 µM | HEK293 GalR3-CNG cAMP membrane potential fluorescence; galR3 body fused to GalR1 C-terminus | AID 651719, 2012 | Galanin receptor type 3 (Homo sapiens), O60755;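 active means inhibition above the screen-wide average plus 3 SD, cut at about 13% in these data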;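 further: forskolin and galanin both at EC90 stimulate the cells; cAMP rise reported by CNG channel membrane potential dye signal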
NR5A2 inv ag = LRH-1 (NR5A2) inverse agonists, primary screen, cell-based, luminescence, HEK293T, StAR-luciferase reporter | Nuclear receptor subfamily 5 group A member 2 (Homo sapiens), O00482 | LRH-1 transfected, 24 h | inhibition, % at 3.6 µM | 360,000 tested, 0.13% active | AID 602396, 2012;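 active means inhibition above the mean inhibition of all tested compounds plus 3 SD, cut at about 73% in these data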
NCOA1 inh = SRC1 coactivator transcriptional activity inhibitors, primary screen, cell-based, luminescence. Nuclear receptor coactivator 1 (Homo sapiens), Q15788. HEK293 GAL4-SRC1 luciferase reporter. 360,000 tested, 0.12% active. inhibition, % at 3.6 µM;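 active means inhibition above the campaign mean plus 3 SD, with each screening campaign given its own cutoff, cut at about 60% in these data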
NCOA2 inhibitor = inhibition of GAL4-SRC2 driven luciferase reporter, primary screen, SRC2 inhibitor project, cell-based, luminescence. 370,000 tested, 0.17% active. Nuclear receptor coactivator 2 (Homo sapiens), Q15596. HEK293 GAL4-SRC2 luciferase reporter. inhibition, % at 9 µM;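 active means inhibition above the mean inhibition of all tested compounds plus 3 SD, set per campaign, cut at about 52% in these data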
VP16 Luc counter = Gal4-VP16 luciferase reporter inhibitors, counter-screen for COUP-TFII antagonist project, cell-based, luminescence, HEK293; shares compounds with COUP-TFII inh; 2,500 tested, 25% active; inhibition, % at 8.5 µM; AID 687007, 2013; in the data active means inhibition above about 13%
NR2F2 inh conf = NR2F2 transcriptional activity inhibitors, confirmation, cell-based, luciferase reporter, HEK293, triplicate; HEK293 NGFI-A luciferase reporter, luminescence; inhibition, % at 8.5 µM; 2,500 tested, 45% active; shares compounds with COUP-TFII inh; AID 687008, 2013;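 active means mean inhibition over three repeats above a set limit taken from the earlier primary screen, cut at about 38% in these data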
Large screens that a line does not name were inactive (follow-up assays come after a bar, where shown).

Oc1ccc(-[n+]2c(-c3ccccc3)cc(-c3ccccc3)cc2-c2ccccc2)cc1	COUP-TFII inh 62 | VP16 Luc counter inactive | NR2F2 inh conf 51
COc1ccc(CC2NCC(O)C2OC(C)=O)cc1 (stereo unspecified)	SRC3 inh 95, COUP-TFII inh 88, NR5A2 inv ag 103, NCOA1 inh 95, NCOA2 inhibitor 68 | VP16 Luc counter 22 | NR2F2 inh conf 82
C[C@H]1CC[C@@]2(C)[C@@H](CC[C@@H]3[C@@H]2CC[C@]2(C)[C@@H](O)CC[C@@H]32)C1	none
CCC(C)C1NC(=O)C(NC(=O)C(CC(C)C)N(C)C(=O)C2CCCN2C(=O)C(C)O)C(C)OC(=O)C(Cc2ccc(OC)cc2)N(C)C(=O)C2CCCN2C(=O)C(CC(C)C)NC(=O)[C@H](C)C(=O)[C@H](C(C)C)OC(=O)CC1O (stereo partly specified)	SRC3 inh 94, COUP-TFII inh 91, NR5A2 inv ag 97, NCOA1 inh 95, NCOA2 inhibitor 78 | VP16 Luc counter 21 | NR2F2 inh conf 88
COc1ccc(-[n+]2c(-c3ccccc3)cc(-c3ccccc3)cc2-c2ccccc2)cc1	COUP-TFII inh 57 (no result: SRC3 inh, NR5A2 inv ag, NCOA1 inh) | VP16 Luc counter 20 | NR2F2 inh conf 60
COc1cc(C(=O)N/N=C/C23CC[C@@H](O)CC2(O)CC[C@@H]2[C@@H]3CCC3(C)C(C4=CC(=O)OC4)CCC23O)ccc1O (stereo partly specified)	none
CCOc1nc(NC(C)C)nc(N2CC3CC(C2)c2cccc(=O)n2C3)n1 (stereo unspecified)	none
CC(=O)OC1C(O)C(C)OC(OC2C(OC(=O)C3CCC4C(C3)OC3(CC(OC(=O)/C=C/c5ccccc5)C(C)CO3)C43CO3)OC(C)C(O)C2OC(C)=O)C1O (stereo unspecified)	SRC3 inh 95, COUP-TFII inh 91, NR5A2 inv ag 99, NCOA1 inh 96, NCOA2 inhibitor 72 | VP16 Luc counter 23 | NR2F2 inh conf 87
Clc1ccccc1C1=NCc2nncn2-c2sc(Br)cc21	none
C[n+]1ccc(-c2ccccc2)c2ccccc21	COUP-TFII inh 40 | VP16 Luc counter inactive | NR2F2 inh conf inactive
O=[N+]([O-])c1ccc(-[n+]2c(-c3ccccc3)cc(-c3ccccc3)cc2-c2ccccc2)cc1	none
CP(=O)(Nc1ccccc1)C(Cl)(Cl)Cl (stereo unspecified)	none
C[C@@H]1O[C@@H](O[C@H]2C[C@@H](O)[C@]3(CO)[C@H]4[C@H](O)C[C@]5(C)[C@@H](C6COC(=O)C6)CC[C@]5(O)[C@@H]4CC[C@]3(O)C2)[C@H](O)[C@H](O)[C@H]1O (stereo partly specified)	COUP-TFII inh 68, GalR3 antagonist 22, NR5A2 inv ag 99, NCOA1 inh 69 | VP16 Luc counter 21 | NR2F2 inh conf 59
CC1=CC2OC3CC4OC(=O)C=CC=CC(C(C)O)OCC(O)C(C)CC(=O)OCC2(CC1O)C4(C)C31CO1 (stereo unspecified)	SRC3 inh 94, COUP-TFII inh 90, NR5A2 inv ag 99, NCOA1 inh 95, NCOA2 inhibitor 71 | VP16 Luc counter 23 | NR2F2 inh conf 93
CC(=O)OC[C@]12CCC(C)=C[C@H]1O[C@@H]1[C@H](O)[C@@H](OC(C)=O)[C@@]2(C)[C@]12CO2	SRC3 inh 95, COUP-TFII inh 91, NR5A2 inv ag 102, NCOA1 inh 95, NCOA2 inhibitor 75 | VP16 Luc counter 18 | NR2F2 inh conf 90
C[C@@H]1O[C@@H](O[C@@H]2C=C3CCC4C(CC[C@]5(C)[C@@H](c6ccc(=O)oc6)CC[C@]45O)[C@@]3(C)CC2)[C@H](O)[C@H](O)[C@H]1O (stereo partly specified)	SRC3 inh 93, COUP-TFII inh 81, GalR3 antagonist 16, NR5A2 inv ag 103, NCOA1 inh 90, NCOA2 inhibitor 71 | VP16 Luc counter 56 | NR2F2 inh conf 82
C[n+]1c(-c2ccccc2)sc2ccccc21	none
COC(=O)C1=C(c2ccc(-c3ccccc3)c(F)c2)C[C@@H]2CC[C@H]1N2C(=O)NCCc1ccccc1	none
COC(=O)C1C2c3ccccc3C(c3ccccc32)C1(C)C(=O)OC (stereo unspecified)	none
Cc1nc(-c2cccc(CN(C)C(=O)Oc3ccc([N+](=O)[O-])cc3)c2)no1	none (no result: SRC3 inh, NCOA1 inh)
C[C@@H]1O[C@@H](O[C@@H]2C=C3CC[C@@H]4C(CC[C@]5(C)[C@@H](c6ccc(=O)oc6)CC[C@]45O)[C@@]3(C)CC2)[C@H](O)[C@H](O)[C@H]1O (stereo partly specified)	SRC3 inh 91, COUP-TFII inh 73, GalR3 antagonist 33, NR5A2 inv ag 100, NCOA1 inh 93, NCOA2 inhibitor 58 | VP16 Luc counter 55 | NR2F2 inh conf 81
CN(Cc1cccc(-c2cccnc2)c1)C(=O)Oc1ccc([N+](=O)[O-])cc1	COUP-TFII inh 51 (no result: SRC3 inh, NCOA1 inh) | VP16 Luc counter inactive | NR2F2 inh conf inactive
COc1ccc(CC(=O)N2CCN(C)CC2)cc1	none
Clc1cc(I)cc(Cl)c1NC1=NCCN1	none (no result: GalR3 antagonist)
Cc1c(C=O)c2ccccc2n1Cc1ccc([N+](=O)[O-])cc1	none
CC1OC(OC2CC(O)C3(CO)C4C(O)CC5(C)C(C6=CC(=O)OC6)CCC5(O)C4CCC3(O)C2)C(O)C(O)C1O (stereo unspecified)	SRC3 inh 92, COUP-TFII inh 84, GalR3 antagonist 39, NR5A2 inv ag 103, NCOA1 inh 90, NCOA2 inhibitor 73 | VP16 Luc counter 53 | NR2F2 inh conf 80
C#CCCC[C@@H]1OC(=O)CNC(=O)C([C@@H](C)CC)NC(=O)[C@@H]2CCCN2C(=O)C([C@@H](C)CC)OC(=O)[C@H](Cc2ccccc2)N(C)C(=O)[C@H](C(C)C)NC(=O)C1(C)C (stereo partly specified)	none
CCCNS(=O)(=O)c1ccc(OCC(=O)N2CCN(Cc3ccc4c(c3)OCO4)CC2)c(C)c1	COUP-TFII inh 46 | VP16 Luc counter inactive | NR2F2 inh conf inactive

Screening results (PubChem BioAssay)
